Data on eight compounds can be found in PubChem BioAssay (NCI).

Molecules are shown by their SMILES. The panel holds about 83,000 compounds, 20% with a hit somewhere; the sample as a whole holds those more often.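 The endpoint reported here, percent growth, reads 100 for growth as untreated, 0 for no net growth and -100 for all cells dead.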 Unmarked numbers belong to inactive results. Active and inactive are the calls of the source. The calls were made as follows: active = growth percent below 10; inactive = the rest.

Test systems include NCI-H23 lung; NCI-H226 lung; NCI-H322M lung; HOP-62 NSCLC; NCI-H460 lung; HOP-92 NSCLC; NCI-H522 lung; A549/ATCC NSCLC; 786-0 renal; COLO 205 colon; DU-145 prostate; K-562 leukemia; MALME-3M melanoma; MDA-MB-231 breast; RXF 393 renal; SF-268 CNS; SF-295 CNS; SF-539 CNS; UACC-257 melanoma; M14 melanoma.
Assay in all cases: NCI-60 one-dose screen, 48 h (100 = growth as untreated, 0 = no growth, -100 = all killed)
What all share (settings): 10 µM unless noted

Regarding `O=c1c2cc(F)ccc2sc2c(NCCO)nc3ccccc3c12`, the growth was 95.6% in the test with NCI-H23 lung; 103% in the test on NCI-H226 lung; 99.7% in the test on NCI-H322M lung; 105% with HOP-62 NSCLC; 112% in the test on NCI-H460 lung; 110% in the test on HOP-92 NSCLC. Further, the growth with NCI-H522 lung was 91.1%; with A549/ATCC NSCLC it was 101%; in the test with 786-0 renal, 104%; in the test on COLO 205 colon, 114%; with DU-145 prostate, 112%; in the test with K-562 leukemia it was 98.3%. Further, the growth in the test on MALME-3M melanoma was 120%; with MDA-MB-231 breast it was 98.1%; in the test on RXF 393 renal it was 109%; with SF-268 CNS, 103%; in the test with SF-295 CNS, 104%; in the test on SF-539 CNS, 99.9%. Besides, the growth is 104% in the test on UACC-257 melanoma and 114% in the test with M14 melanoma.

With `NCCCNc1nc2ccccc2c2c(=O)c3cc(C(F)(F)F)ccc3sc12`, the growth with NCI-H23 lung is 49.6%; in the test on NCI-H226 lung, 86.8%; in the test with NCI-H322M lung it was 56.8%; in the test with HOP-62 NSCLC it was 52.7%; with NCI-H460 lung it was -69.7% (active); in the test with HOP-92 NSCLC, 32.6%. In addition, the growth with NCI-H522 lung is -3.15% (active); with A549/ATCC NSCLC it was -16.6% (active); in the test on 786-0 renal, 61.1%; with COLO 205 colon it was -41.4% (active); in the test on DU-145 prostate, -0.179% (active); in the test on K-562 leukemia it was -21.4% (active). For the same compound, the growth is 87.1% in the test with MALME-3M melanoma; -35.2% (active) in the test on MDA-MB-231 breast; 55.7% in the test with RXF 393 renal; 47.1% in the test on SF-268 CNS; 71.7% in the test with SF-295 CNS; -20% (active) in the test with SF-539 CNS. Further, the growth was 96.1% in the test with UACC-257 melanoma and -26.9% (active) with M14 melanoma.

As for `COc1ccc(C2C(N)=NNC2c2cccc(O)c2)cc1` (stereo not given), the growth in the test with NCI-H23 lung is 90.2%; in the test on NCI-H226 lung, 84%; in the test with NCI-H322M lung, 90.6%; with HOP-62 NSCLC, 90.2%; in the test with NCI-H460 lung, 115%; in the test with HOP-92 NSCLC, 88.3%. Moreover, the growth with NCI-H522 lung was 89.2%; with A549/ATCC NSCLC, 99.8%; in the test on 786-0 renal, 108%; in the test on COLO 205 colon, 125%; in the test with DU-145 prostate it was 125%; with K-562 leukemia, 89%. The growth in the test on MALME-3M melanoma is 88.5%; in the test on MDA-MB-231 breast, 104%; in the test with RXF 393 renal, 97.2%; in the test with SF-268 CNS it was 99.4%; in the test with SF-295 CNS, 92.1%; with SF-539 CNS it was 95.4%. In addition, the results for the growth with UACC-257 melanoma and in the test with M14 melanoma were 107% and 104%, respectively.

`CCOC(=O)c1cn2ncnc(Oc3ccc(NC(=O)NCCN(CC)CC)c(Cl)c3)c2c1C`: the growth was 76.6% with NCI-H23 lung; 91.5% with NCI-H226 lung; 98.7% with NCI-H322M lung; 84.2% in the test on HOP-62 NSCLC; 104% in the test on NCI-H460 lung; 41.5% with HOP-92 NSCLC. The growth with NCI-H522 lung is 72.9%; in the test with A549/ATCC NSCLC it was 91.5%; with 786-0 renal, 72%; with COLO 205 colon it was 57.2%; with DU-145 prostate it was 90.5%; in the test with K-562 leukemia, -9.77% (active). Moreover, the growth with MALME-3M melanoma is 22.3%; in the test with MDA-MB-231 breast it was 59.8%; with RXF 393 renal, 41%; with SF-268 CNS, 65%; in the test on SF-295 CNS, 92%; with SF-539 CNS, 50.7%. The growth was -41.7% (active) in the test with UACC-257 melanoma and -64.4% (active) in the test with M14 melanoma.

In the case of `CNc1nc2c(s1)C(c1cccc(F)c1)CC(=O)N2` (stereo not given), the growth with NCI-H23 lung is 100%; in the test on NCI-H226 lung, 90.3%; with NCI-H322M lung, 99.1%; in the test with HOP-62 NSCLC, 93.3%; with NCI-H460 lung, 106%; in the test with HOP-92 NSCLC it was 93.4%. Also, the growth with NCI-H522 lung is 87.4%; in the test on A549/ATCC NSCLC, 106%; with 786-0 renal, 97.4%; in the test on COLO 205 colon, 110%; with DU-145 prostate it was 106%; in the test with K-562 leukemia it was 95.6%. Besides, the growth in the test on MALME-3M melanoma was 110%; in the test with MDA-MB-231 breast it was 104%; in the test on RXF 393 renal, 93.9%; with SF-268 CNS, 94.1%; with SF-295 CNS, 104%; in the test on SF-539 CNS, 92%. Also, the growth is 107% with UACC-257 melanoma and 106% in the test on M14 melanoma.

Turning to `C[C@]12CC[C@@H]3c4cc(OC(F)F)c(OS(N)(=O)=O)cc4CC[C@H]3[C@@H]1CC[C@@H]2OS(N)(=O)=O`, the growth in the test with NCI-H23 lung is 36.2%; in the test on NCI-H226 lung it was 93.2%; in the test with NCI-H322M lung, 65.7%; in the test with HOP-62 NSCLC, 44.4%; in the test on NCI-H460 lung, 15.1%; in the test with HOP-92 NSCLC it was 57.3%. Further, the growth is 45.7% in the test on NCI-H522 lung; 43.5% in the test on A549/ATCC NSCLC; 67.5% with 786-0 renal; 116% in the test with COLO 205 colon; 42.1% with DU-145 prostate; 16.8% in the test with K-562 leukemia. In addition, the growth with MALME-3M melanoma is 41%; in the test with MDA-MB-231 breast, 54%; in the test with RXF 393 renal it was 42.1%; in the test on SF-268 CNS, 49.7%; in the test on SF-295 CNS, 27.3%; in the test on SF-539 CNS it was 26%. Moreover, the growth in the test on UACC-257 melanoma was 62.2%; in the test with M14 melanoma it was 31.1%.

In the case of `O=C(/C=C/c1sc(Cl)nc1Cl)c1ccc(Br)cc1`, the growth is 85.8% in the test with NCI-H23 lung; 81.6% with NCI-H226 lung; 100% in the test on NCI-H322M lung; 97.3% with HOP-62 NSCLC; 103% in the test with NCI-H460 lung; 90.2% with HOP-92 NSCLC. For the same compound, the growth in the test on NCI-H522 lung is 86.6%; with A549/ATCC NSCLC it was 96.1%; in the test on 786-0 renal, 92.2%; with COLO 205 colon it was 78.8%; with DU-145 prostate it was 98.6%; in the test with K-562 leukemia, 9.52% (active). Besides, the growth is 83.6% in the test on MALME-3M melanoma; 90.4% in the test with MDA-MB-231 breast; 85.5% in the test on RXF 393 renal; 94.1% in the test with SF-268 CNS; 95.9% with SF-295 CNS; 71.1% in the test with SF-539 CNS. Further, the growth with UACC-257 melanoma is 98.3%; in the test with M14 melanoma it was 67.8%.

For the compound `N[C@@H](Cc1ccccc1)[C@@H](O)C(=O)NCc1ccc(F)cc1`, the growth with NCI-H23 lung was 106%; with NCI-H226 lung it was 103%; with NCI-H322M lung, 104%; with HOP-62 NSCLC it was 119%; in the test on NCI-H460 lung, 103%; in the test with HOP-92 NSCLC, 94.9%. Further, the growth in the test on NCI-H522 lung is 95.9%; with A549/ATCC NSCLC it was 104%; in the test on 786-0 renal, 98.5%; in the test with COLO 205 colon, 111%; with DU-145 prostate, 110%; with K-562 leukemia, 97%. Further, the growth with MALME-3M melanoma was 107%; in the test with MDA-MB-231 breast, 100%; in the test with RXF 393 renal, 118%; in the test on SF-268 CNS, 95.7%; in the test with SF-295 CNS it was 95.5%; in the test on SF-539 CNS it was 105%. Moreover, the growth in the test on UACC-257 melanoma is 107%; in the test on M14 melanoma, 101%.
